CYP2C19 act = cytochrome P450 2C19 (human) activation. P33261. activation factor at 5 µM. recombinant CYP2C19, luciferin-H EGE luminescence; stronger effect = higher value; 0 = fully inhibited enzyme, 1 = untreated enzyme. 96,000 tested, under 10 active;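 active = activation factor of at least 2 at 5 µM in the primary screen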;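 also: 0 = wells with 2.5 mM tranylcypromine and 1 = vehicle-only wells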
CYP2C9 inhib = human CYP2C9 inhibition. P11712. CYP2C9 Supersomes, luciferin-H conversion, luminescence. inhibition, % at 5 µM. 20% of 96,000 active;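 active = blocking of liver enzyme CYP2C9 beyond about 50% at 5 µM, limit read from the data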
sEH activator = activators of human soluble epoxide hydrolase | 0.04% of 91,000 active | purified human sEH enzymatic activity, activator screen | activation, % at 2 µM | AID 717; in the data active = activation above about 37%
Target sequence (P34913 whole entry, looked up): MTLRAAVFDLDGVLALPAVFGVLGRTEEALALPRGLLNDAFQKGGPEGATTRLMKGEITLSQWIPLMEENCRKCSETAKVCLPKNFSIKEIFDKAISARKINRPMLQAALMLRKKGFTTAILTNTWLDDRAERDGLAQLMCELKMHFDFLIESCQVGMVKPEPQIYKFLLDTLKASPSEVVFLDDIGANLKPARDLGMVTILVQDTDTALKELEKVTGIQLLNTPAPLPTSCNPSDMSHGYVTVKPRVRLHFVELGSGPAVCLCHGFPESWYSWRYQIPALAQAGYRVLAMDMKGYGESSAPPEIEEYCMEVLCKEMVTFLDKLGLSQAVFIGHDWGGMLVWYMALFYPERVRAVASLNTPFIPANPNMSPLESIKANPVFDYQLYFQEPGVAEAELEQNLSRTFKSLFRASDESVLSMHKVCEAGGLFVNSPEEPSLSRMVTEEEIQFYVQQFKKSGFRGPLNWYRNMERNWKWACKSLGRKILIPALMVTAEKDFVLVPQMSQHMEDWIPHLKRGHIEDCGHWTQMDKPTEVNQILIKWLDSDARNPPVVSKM
CYP2C9 act = increases human cytochrome P450 2C9 activity | P11712 | recombinant CYP2C9, luciferin-H conversion, luminescence; stronger effect = higher value; factor 1 = untreated enzyme, 0 = blocked | activation factor at 5 µM | 1.4% of 96,000 active | AID 1024;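 active = activation factor of 2 or more for CYP2C9 at a 5 µM dose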;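 also: 0 = sulfaphenazole-blocked wells and 1 = vehicle-only wells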
CYP2C19 inh = human CYP2C19 inhibition; CYP2C19 Supersomes, luciferin-H EGE luminescence, 30 min; inhibition, % at 5 µM; 21% of 96,000 active;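 active = CYP2C19 inhibition above a set limit at 5 µM in the primary screen, cut at about 50% in these data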;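 also: plate controls were negative control wells for no effect and 2.5 mM tranylcypromine positive control for full effect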
sEH inhibitor = blocks human soluble epoxide hydrolase activity; P34913; 0.34% of 91,000 active; AID 707; inhibition, % at 2 µM; recombinant human sEH enzymatic activity assay; in the data active = inhibition above about 80%
Starred values were filed as active, the others as inactive. Compounds with a hit are over-represented: about 27% of the library has one in this group of screens.

What do the screens show for `Cc1onc(-c2ccccc2)c1C(=O)Nc1sc2c(c1C#N)CCC(C)C2` (stereo not drawn)?
CYP2C19 act: 0.8; CYP2C9 inhib: 92.3*; sEH activator: 0.0; CYP2C9 act: 0.1; CYP2C19 inh: 21.3; sEH inhibitor: 0.3

Results for Cc1ccc(Nc2nnc(SCC(=O)Nc3ccc(S(=O)(=O)N4CCOCC4)cc3)s2)cc1 ?
CYP2C19 act: 1.2; CYP2C9 inhib: 74.4*; sEH activator: -7.1; CYP2C9 act: 0.3; CYP2C19 inh: -20.4; sEH inhibitor: 7.2

Results for Cc1ccc(C)c(S(=O)(=O)N2CCN(C(=O)Cn3c(C(F)(F)F)nc4ccccc43)CC2)c1 ?
CYP2C19 act: 1; CYP2C9 inhib: 35.0; sEH activator: 1.9; CYP2C9 act: 0.7; CYP2C19 inh: -3.3; sEH inhibitor: -2.1

How did Cc1cc2ccccc2c(=O)n1CC(=O)NC1CCCCCC1 do in these assays?
CYP2C19 act: 0.4; CYP2C9 inhib: 0.2; sEH activator: -7.8; CYP2C9 act: 1; CYP2C19 inh: 64.5*; sEH inhibitor: 9.1

Results for CCC1=NN(C(=O)CCc2ccccc2)C(O)(C(F)(F)F)C1 (stereo not drawn) ?
CYP2C19 act: 0.3; CYP2C9 inhib: 48.1; sEH activator: 6.0; CYP2C9 act: 0.5; CYP2C19 inh: 67.0*; sEH inhibitor: -1.7

How did CCn1c(=O)n(CC(=O)N(C)Cc2ccccc2)c(=O)c2ccccc21 do in these assays?
CYP2C19 act: 0.4; CYP2C9 inhib: 15.5; sEH activator: -3.4; CYP2C9 act: 0.8; CYP2C19 inh: 64.7*; sEH inhibitor: 6.5

What do the screens show for `O=C(COC(=O)c1cnccn1)NCc1ccccc1`?
CYP2C19 act: 1; CYP2C9 inhib: -3.4; sEH activator: -15.7; CYP2C9 act: 1; CYP2C19 inh: 2.3; sEH inhibitor: 14.4

What do the screens show for `COc1cccc(C2CC(c3c(F)cccc3Cl)n3nc(N)nc3N2)c1` (stereo not drawn)?
sEH activator: -15.3; sEH inhibitor: 17.9

What do the screens show for `O=C(OCn1nnc2ccccc2c1=O)c1cccnc1`?
CYP2C19 act: 0.8; CYP2C9 inhib: 5.2; sEH activator: -0.5; CYP2C9 act: 0.9; CYP2C19 inh: 16.9; sEH inhibitor: -1.7

Results for CCOc1ccc(=O)n(-c2ccccc2)n1 ?
sEH activator: -13.9; sEH inhibitor: 14.4

How did CN(Cc1ccccc1)C(=O)Cn1c(=O)oc2cc(S(=O)(=O)N3CCCC3)ccc21 do in these assays?
CYP2C19 act: 1; CYP2C9 inhib: 65.0*; sEH activator: -2.3; CYP2C9 act: 0.3; CYP2C19 inh: -1.4; sEH inhibitor: 1.3

What do the screens show for `O=C(Nc1ccccn1)c1ccc2ccccc2n1`?
CYP2C19 act: 1; CYP2C9 inhib: 2.6; sEH activator: -8.2; CYP2C9 act: 1; CYP2C19 inh: -1.0; sEH inhibitor: 6.9

What do the screens show for `O=C(NCc1ccco1)c1cccc(N2CCCC2=O)c1`?
CYP2C19 act: 0.8; CYP2C9 inhib: 37.8; sEH activator: 3.4; CYP2C9 act: 0.6; CYP2C19 inh: 21.7; sEH inhibitor: -4.1

How did O=C(CSc1nc2ccccc2s1)c1cc2ccccc2o1 do in these assays?
CYP2C19 act: 0.9; CYP2C9 inhib: -25.7; sEH activator: -5.8; CYP2C9 act: 1.3; CYP2C19 inh: 12.1; sEH inhibitor: 7.6

How did Cc1ccc(-c2noc(CSc3nnc(CCc4ccccc4)n3-c3ccccc3)n2)cc1 do in these assays?
CYP2C19 act: 0.2; CYP2C9 inhib: 75.8*; sEH activator: -9.2; CYP2C9 act: 0.2; CYP2C19 inh: 83.0*; sEH inhibitor: 6.8

Results for C=CCn1c(NCc2cc(C)ccc2O)nc2ccccc21 ?
CYP2C19 act: 0.2; CYP2C9 inhib: 63.6*; sEH activator: 1.3; CYP2C9 act: 0.4; CYP2C19 inh: 84.8*; sEH inhibitor: -4.0

Results for CCC(=NCc1ccccc1)c1c(C(F)(F)F)[nH]n(-c2nc3ccccc3s2)c1=O ?
CYP2C19 act: 0.3; CYP2C9 inhib: 93.5*; sEH activator: -3.9; CYP2C9 act: 0.1; CYP2C19 inh: 68.5*; sEH inhibitor: 1.1

What do the screens show for `CC(C)CNC(=O)c1cccc(NC(=O)c2ccco2)c1`?
CYP2C19 act: 1; CYP2C9 inhib: 6.4; sEH activator: -3.0; CYP2C9 act: 0.9; CYP2C19 inh: -3.5; sEH inhibitor: 3.3

What do the screens show for `CN(C(=O)CSc1ccccc1C(=O)O)C1CCCCC1`?
CYP2C19 act: 1.1; CYP2C9 inhib: -6.9; sEH activator: 0.1; CYP2C9 act: 1.1; CYP2C19 inh: -9.8; sEH inhibitor: 2.1

How did COCC(=O)N(Cc1ccco1)c1nnc(C2CCOC2)s1 (stereo not drawn) do in these assays?
CYP2C19 act: 1.1; CYP2C9 inhib: -12.8; sEH activator: 6.3; CYP2C9 act: 1.1; CYP2C19 inh: -12.4; sEH inhibitor: -8.2

How did Cc1scc(C(=O)N2CCN(S(C)(=O)=O)CC2)c1-c1ccccc1 do in these assays?
CYP2C19 act: 0; CYP2C9 inhib: 34.3; sEH activator: -4.4; CYP2C9 act: 0.7; CYP2C19 inh: 96.8*; sEH inhibitor: 5.6

Results for Cc1cc(NC(=O)CSc2nnc(-c3cccnc3)n2C2CCCCC2C)no1 (stereo not drawn) ?
CYP2C19 act: 0.8; CYP2C9 inhib: 9.2; sEH activator: -6.9; CYP2C9 act: 0.9; CYP2C19 inh: 20.6; sEH inhibitor: 4.1

What do the screens show for `N#CC1=C(N)SC(N)=C(C#N)C1C1CC=CCC1` (stereo not drawn)?
CYP2C19 act: 0.2; CYP2C9 inhib: 48.5; sEH activator: -8.4; CYP2C9 act: 0.5; CYP2C19 inh: 84.5*; sEH inhibitor: 9.3

Results for CCOc1ccccc1NS(=O)(=O)c1cccs1 ?
CYP2C19 act: 0.2; CYP2C9 inhib: -160.7; sEH activator: -0.8; CYP2C9 act: 2.6*; CYP2C19 inh: 77.6*; sEH inhibitor: 5.6

Results for Nc1nc(SCC(=O)OCc2ccccc2)[nH]c(=O)c1NC(=O)c1ccco1 ?
CYP2C19 act: 1.2; CYP2C9 inhib: -12.6; CYP2C9 act: 1.1; CYP2C19 inh: -21.4

What do the screens show for `CCOC(=O)c1c(C)oc2ccc(OCc3cc(C(=O)OC)oc3C)cc12`?
CYP2C19 act: 0.4; CYP2C9 inhib: 86.1*; sEH activator: -4.3; CYP2C9 act: 0.1; CYP2C19 inh: 64.1*; sEH inhibitor: 5.0

Results for Cc1ccc(S(=O)(=O)c2n[nH]n3c2nc(=O)c2ccccc23)cc1 ?
CYP2C19 act: 1.1; CYP2C9 inhib: 93.5*; sEH activator: -13.7; CYP2C9 act: 0.1; CYP2C19 inh: -5.4; sEH inhibitor: 14.7

Results for Cc1c(C(=O)N2CCCCC2)sc(N)c1C#N ?
CYP2C19 act: 0.8; CYP2C9 inhib: 18.5; CYP2C9 act: 0.8; CYP2C19 inh: 19.2

How did Cc1nn(C)c(C)c1S(=O)(=O)N1CCCC(C(=O)N2CCN(c3ccc(Cl)cc3)CC2)C1 (stereo not drawn) do in these assays?
CYP2C19 act: 0.2; CYP2C9 inhib: 90.8*; sEH activator: -3.1; CYP2C9 act: 0.1; CYP2C19 inh: 83.9*; sEH inhibitor: 2.6

Results for COc1ccc2cc(C(c3nnnn3C3CCCC3)N3CCCCCC3)c3nnnn3c2c1 (stereo not drawn) ?
sEH activator: -6.2; sEH inhibitor: 6.2

Screening results from PubChem.
